# MITF inh: blocks human microphthalmia-associated transcription factor; O75030; AlphaScreen MITF homodimerization, bead proximity signal; inhibition, % at 2.6 µM; 650,000 tested, 0.91% active; AID 1259374; in the data active = inhibition above about 50%;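 also: 0% = vehicle wells with protein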
# Target sequence (O75030 whole entry, looked up): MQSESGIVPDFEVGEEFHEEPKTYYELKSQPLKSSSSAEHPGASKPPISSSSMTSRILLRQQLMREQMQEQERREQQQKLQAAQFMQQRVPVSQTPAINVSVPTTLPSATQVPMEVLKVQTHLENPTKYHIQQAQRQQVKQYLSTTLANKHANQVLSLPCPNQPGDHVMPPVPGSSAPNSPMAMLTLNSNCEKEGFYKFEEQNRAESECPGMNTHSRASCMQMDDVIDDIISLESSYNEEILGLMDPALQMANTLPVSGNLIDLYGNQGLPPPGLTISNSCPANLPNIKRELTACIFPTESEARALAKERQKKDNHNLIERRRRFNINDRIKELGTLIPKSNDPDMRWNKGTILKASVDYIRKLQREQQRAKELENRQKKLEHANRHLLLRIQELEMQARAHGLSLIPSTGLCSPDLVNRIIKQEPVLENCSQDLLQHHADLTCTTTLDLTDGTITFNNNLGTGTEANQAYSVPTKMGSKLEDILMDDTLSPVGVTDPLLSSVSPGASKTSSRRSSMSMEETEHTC
# GPR151 ag: activators of human GPR151 | Q8TDV0 | 650,000 tested, 1% active | PathHunter beta-arrestin GPR151 cells, luminescence | activation, % at 11.2 µM; in the data active = activation above about 4.9%;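 also: 0% = median of compound wells and 100% = cells with positive control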
# FBW7 act: activators of human E3 ligase FBW7. Q969H0. AlphaScreen FBW7–phospho-cyclin E peptide binding, activator screen. normalized activity (activation), % at 26.1 µM. 650,000 tested, 0.13% active; in the data active = normalized activity above about 1.9%;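 also: purified mutant Fbw7 with reduced substrate affinity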
# TEAD-YAP inh: TEAD-YAP interaction inhibition; 640,000 tested, 1.4% active; inhibition, % at 9.12 µM; HEK-TIYL cells, TEAD-Gal4/YAP UAS-luciferase luminescence; in the data active = inhibition above about 32%;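 also: 0% = median of test compound wells and 100% = reference inhibitor wells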
# GPR151 confirm: confirmation of human GPR151 activators | shares compounds with GPR151 ag | GPR151 PathHunter beta-arrestin cells, luminescence, 90 min; % of EA-reagent control over plate median | activation, % at 11.2 µM | 6,700 tested, under 10 active;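 active = mean percent activation across replicates above the confirmation screen cutoff of 4.91%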
# GPR119 counter: GPR119 activation, counter-screen for GPR151 activators; shares compounds with GPR151 ag; activation, % at 11.2 µM; GPR119 PathHunter beta-arrestin cells, luminescence, 90 min; 0 = compound-well median, 100 = enzyme-acceptor control; 6,700 tested, 0.3% active;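 active = mean percent activation in the counterscreen above 29.09%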;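 also: counterscreen on off-target GPR119 to flag nonselective hits from the GPR151 activator screen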
# * marks the source's active call; other numbers are inactive results; / = no result given. This is a sample that favours compounds with a hit; in the whole collection about 3.5% have one here.
SMILES,MITF inh,GPR151 ag,FBW7 act,TEAD-YAP inh,GPR151 confirm,GPR119 counter
CSc1ccc(-c2nc(CSCC(=O)N3CCN(C)CC3)c(C)o2)cc1,-6.5,1.7,-0.6,21.4,/,/
COC(=O)c1nc(N)sc1-c1ccc(Cl)c(Cl)c1,2.1,7.6*,0.0,-1.2,-0.3,-4.0
Cc1ccc(C(=O)COC(=O)c2cc(Cl)ccc2O)cc1C,-2.4,-0.3,0.1,-14.2,/,/
Cc1cccc2c1[nH]c1nc(N/N=C\c3ccccc3O)nnc12,11.8,5.0*,-0.3,-5.2,0.8,2.9
O=C(c1ccc([N+](=O)[O-])cc1Cl)N1CCN(c2ncccn2)CC1,-4.5,0.2,0.0,2.5,/,/
CCC(C)C1N=C2c3ccccc3N=C(SCc3cccc(F)c3)N2C1=O (stereo unspecified),11.0,5.2*,-0.2,-18.9,1.5,8.0
COc1ccc2nc3sc(C(=O)Nc4cccc(C(C)=O)c4)c(N)c3cc2c1,-11.3,5.3*,0.1,-75.2,0.1,23.1
CCc1cccc(CC)c1NC(=O)CN1C(=O)NC2(CCCCC2C)C1=O (stereo unspecified),-4.7,6.2*,-0.1,0.0,0.7,0.1
Cc1cc2c(N3CCN(c4ccccc4)CC3)ncnc2s1,0.9,0.5,0.2,6.3,/,/
CC(C)N(CCC#N)S(=O)(=O)c1cccc2nsnc12,-4.0,-1.0,0.0,7.4,/,/
CCC(=O)N1c2ccccc2-c2nnc(SC)nc2OC1c1cc(OC)ccc1OC (stereo unspecified),-14.3,-1.8,0.1,4.3,/,/
COc1ccccc1CNC(=O)c1ccc(CNc2c(N3CCCC3)c(=O)c2=O)cc1,10.1,4.9*,0.2,4.9,-1.0,-12.5
CC1CC(C)CN(C(=O)c2ccc(N3CC4CC(C3)c3cccc(=O)n3C4)c(NC(=O)c3ccc(F)cc3)c2)C1 (stereo unspecified),-8.1,6.3*,0.0,-6.5,-0.3,5.2
COc1cccc(CCN2C(=O)CCC2CCNCc2cccc(F)c2)c1 (stereo unspecified),1.4,5.1*,0.0,4.7,0.4,6.0
C=CCN1C(=O)C(CC(=O)Nc2cccc(C(C)=O)c2)SC1=Nc1ccc(OC)cc1 (stereo unspecified),-3.6,5.7*,-0.1,4.6,0.2,0.0
CCCS(=O)(=O)N1CCN(Cc2nc(C(C)(C)C)cs2)CC1,-2.3,8.8*,0.2,-1.3,0.6,3.8
COCCN(C(=S)Nc1ccccc1OC)C(C)c1ccco1 (stereo unspecified),-7.3,0.3,0.0,8.4,/,/
CC(=O)Nc1ccc2oc(-c3cccc4c(Br)cccc34)nc2c1,5.0,-1.2,1.2,24.8,/,/
Cc1ccc(NC(=O)CSC2=NC(=O)C(Cc3ccccc3)C(=O)N2)cc1 (stereo unspecified),-7.4,11.2*,-0.3,17.3,-0.1,-9.1
O=C(NC(=S)Nc1ccc(Cl)cn1)c1ccccc1[N+](=O)[O-],21.3,-0.7,0.4,-12.1,/,/
CC(=O)NC1=NC(=O)/C(=C/c2ccc(OCc3ccc([N+](=O)[O-])cc3)cc2)S1,16.5,5.0*,0.2,1.1,0.5,-4.2
CCOc1ccccc1C(=O)Oc1coc(CSc2nc(C)cs2)cc1=O,-15.3,1.2,-0.1,1.9,/,/
COCC(=O)NNC(=O)C(C)Oc1ccc(Cl)cc1Cl (stereo unspecified),-2.1,5.0*,0.1,10.2,0.0,7.6
COc1cccc(C(=O)Nc2cc(C(C)(C)C)ccc2C(C)=O)c1,15.5,5.2*,0.6,5.7,0.0,-8.6
CN(c1ccc(F)cc1)S(=O)(=O)c1ccc2[nH]cc(C(=O)NCC3CCCO3)c(=O)c2c1 (stereo unspecified),-5.4,5.4*,0.3,-1.4,0.0,0.3
SMILES,MITF inh,GPR151 ag,FBW7 act,TEAD-YAP inh,GPR151 confirm,GPR119 counter
O=C1CCCN1c1ccc(NS(=O)(=O)c2ccc(F)cc2)cc1,9.0,-0.8,0.0,31.2,/,/
N#Cc1ccc(S(=O)(=O)NCCc2ccncc2)cc1,2.2,5.2*,0.1,1.1,0.0,0.6
CC(C)(C)C1=Nc2ccccc2NC(=O)C1,13.1,-0.2,0.2,-3.8,/,/
Cc1cc(/C=C(/C#N)c2cccc(Cl)c2)c(C)n1C,0.7,5.6*,0.0,-10.8,-0.3,0.3
FC(F)(F)c1cccc(NC(=S)N2CCSC2c2ccc(Br)cc2)c1 (stereo unspecified),-11.8,6.4*,-0.2,-5.0,0.6,-2.1
Cc1nc2nc(SCC(=O)NC3CCCCC3)nn2c(C)c1Cc1c(F)cccc1Cl,7.7,6.4*,-0.3,3.7,0.0,1.7
CNc1nc(-c2ccc3c(c2)CCN3S(C)(=O)=O)cs1,7.5,6.8*,0.0,-39.7,0.4,4.9
COc1cccc(NC(=O)CCCc2nc(-c3ccc(OC)c(OC)c3)no2)c1,7.2,-1.3,-0.2,13.6,/,/
COc1cc(/C=N/NC(=O)CCN2CCN(C)CC2)ccc1O,22.8,0.0,0.3,-4.4,/,/
C=CCNc1nc(Cl)nc(NCCC2=CCCCC2)n1,-0.3,5.1*,-0.1,-5.5,-0.6,-11.7
COc1ccc(Br)cc1/C=C/C(=O)Nc1ccccc1N1CCOCC1,2.0,2.9,-0.1,-13.2,/,/
O=C(Nc1ccc(Cl)c(Cl)c1)OCc1ccco1,3.7,6.0*,0.0,-15.1,0.9,-0.3
O=C(CCC1CCCC1)Nc1ccc(Cl)cc1,6.7,1.8,0.1,-53.2,/,/
CCOC(=O)c1c(=O)c2cc(F)c(F)cc2n2[nH]c(C)cc12,6.1,0.1,0.2,1.1,/,/
COC(=O)c1sc2nc3c(c(-c4ccc(C)o4)c2c1N)CCCC3,-6.7,2.9,0.0,4.7,/,/
COCCn1c(Cc2cccn2C)nnc1SCC(=O)Nc1ccccc1,-6.5,-0.1,-0.2,-4.6,/,/
O=C(CSc1nc(=O)n(Cc2ccncc2)c2c1CCCC2)Nc1ccccc1F,-3.0,-0.2,0.0,-4.7,/,/
Nc1c(N=Nc2ccc(-c3ccc(N=Nc4cc(S(=O)(=O)O)c5ccccc5c4N)cc3)cc2)cc(S(=O)(=O)O)c2ccccc12,23.0,-3.6,-0.6,2.3,/,/
O=C(c1ccccc1[N+](=O)[O-])N(Cc1cccnc1)c1nc2ccc(F)cc2s1,-7.1,-1.5,-0.4,-4.2,/,/
CC1(C)NC(=O)N(CCOCCOc2ccc3ccccc3c2Br)C1=O,-4.6,5.5*,0.1,-32.4,-0.2,-10.5
CCCNC(=O)C1CCN(c2ccc(NC3CCN(Cc4ccccc4)CC3)nn2)CC1,6.8,-0.6,-0.1,-2.3,/,/
CCOc1cc(/C=C2/C(=N)N3N=C(C)SC3=NC2=O)cc(Cl)c1OCCOc1ccccc1Cl,9.1,-0.2,-0.1,-7.4,/,/
O=C(Nc1nc2c(F)c(F)c(F)cc2s1)c1cncc(Br)c1,0.3,-1.0,-0.1,-31.9,/,/
O=C(O)c1ccc(N2N=C(c3ccccc3)/C(=C\c3cccc([N+](=O)[O-])c3O)C2=O)cc1,8.0,-1.8,-0.3,-12.9,/,/

# Assay outcomes from PubChem BioAssay.
